# Screens deposited in PubChem by National Center for Advancing Translational Sciences (NCATS).
# BAZ2B inh: inhibitors of human BAZ2B bromodomain; Potency, µM (series often up to 114 µM), most hits filed as inhibitors; 4.4% of 360,000 active; AID 504333; AlphaScreen BAZ2B-H3K14Ac peptide displacement; also: nearly all actives have a fitted effect of over 60% in size
#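 BAZ2B 50 nM plus b-H3(5-23)K14Ac 50 nM, PBS pH 7.4/0.01% Tween-20, 30 min RT; compound added (max 110 uM), 30 min RT; streptavidin donor/Ni-chelate acceptor beads 10 ug/mL final, 20 min dark; AlphaScreen read.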
# PI5P4K alpha inh: blocks human PI5P4K alpha kinase activity; max response, %; PI5P4Kalpha enzyme, ADP-Glo luminescence, 60 min; hits give low values; 1.2% of 330,000 active; P48426; active = max response of -50% or lower; inconclusive = between -30% and -50%; inactive = -30% or higher; also: value at the top dose of about 77 µM
#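 Compounds were pin-transferred onto PI5P4Kalpha and substrate in HEPES pH 7.4 buffer with EGTA, CHAPS and 5% DMSO. ATP (5 microM final) started the reaction, which ran 60 minutes at room temperature before ADP-Glo detection.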
# PLK1 PBD block: PLK1 (human) polo-box domain binding inhibition. Plk1 PBD binding of FITC phosphopeptide, fluorescence polarization. 2.8% of 360,000 active. Potency, µM, hits mostly inhibitors. AID 720504; also: series mostly up to about 57 µM; nearly all actives have a fitted effect of over 65% in size
# Target sequence (P53350 whole entry, looked up, the tested form may be a part): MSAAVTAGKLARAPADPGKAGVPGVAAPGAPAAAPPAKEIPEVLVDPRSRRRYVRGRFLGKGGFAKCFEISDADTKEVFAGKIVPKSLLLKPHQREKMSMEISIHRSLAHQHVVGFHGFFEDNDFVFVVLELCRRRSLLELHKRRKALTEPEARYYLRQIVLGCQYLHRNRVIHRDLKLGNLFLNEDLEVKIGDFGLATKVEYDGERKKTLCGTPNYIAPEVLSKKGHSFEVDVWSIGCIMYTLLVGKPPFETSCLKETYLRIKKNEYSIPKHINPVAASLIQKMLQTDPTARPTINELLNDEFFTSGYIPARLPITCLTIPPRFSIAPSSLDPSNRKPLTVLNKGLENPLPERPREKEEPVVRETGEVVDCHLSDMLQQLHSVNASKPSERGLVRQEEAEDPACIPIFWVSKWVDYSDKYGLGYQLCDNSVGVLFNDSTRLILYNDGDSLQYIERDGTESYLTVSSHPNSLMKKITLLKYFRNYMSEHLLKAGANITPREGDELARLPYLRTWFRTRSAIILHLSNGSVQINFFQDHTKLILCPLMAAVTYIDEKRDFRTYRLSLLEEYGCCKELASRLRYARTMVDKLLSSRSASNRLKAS
# G9a inh: G9a (human) methyltransferase inhibition. Q96KQ7. G9a H3K9 monomethylation, AlphaScreen, 2 h. Potency, µM (doses to about 102 µM), actives largely listed as inhibitors. 8.8% of 350,000 active. AID 504332; also: nearly all actives have a fitted effect of over 75% in size
#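 G9a (20 nM) was preincubated 15 min with compound, then reacted 2 h at room temperature with 500 nM biotin-H3K9 peptide and 20 µM SAM. Monomethyl-H3K9 detected by AlphaScreen using anti-H3K9me1 antibody.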
# JMJD2A Tudor inh: JMJD2A Tudor domain (human) inhibition | O75164 | AlphaScreen JMJD2A-Tudor / H3K4me3 peptide binding | Potency, µM (series often up to 114 µM), most hits filed as inhibitors | 4.4% of 390,000 active | AID 504339; also: nearly all actives have a fitted effect of over 50% in size
# HP1b binding inh: blocks HP1-beta chromodomain binding to methylated histone tails; P83916; AlphaScreen HP1-beta / biotin-H3K9me3 peptide binding; Potency, µM (titrated, usually from 114 µM), hits mostly inhibitors; 0.56% of 390,000 active; AID 540317; also: nearly all actives have a fitted effect of over 70% in size
#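 AlphaScreen: HP1-beta (50 nM) preformed 30 min with biotin-H3(1-18)K9me3 peptide (50 nM) in PBS pH 7.4, 0.01% Tween-20. Compound added for 30 min at RT, then streptavidin donor/nickel chelate acceptor beads (10 ug/mL) for 30 min.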
# Hits are given with their value; n = inactive; u = inconclusive; x = not tested or not shown; [ ] = another dose, or the depositor's remark. Rows were chosen to be rich in hits. Some 12% of all compounds tested hit in one or more screens of this group. Unless noted, calls follow the shape of the dose curve; as a rule, active = well fitted curve in the direction sought with a large enough effect; inconclusive = small, poorly fitted or top-dose-only effect, or another doubt; inactive = no such curve, though single readings can be large; an effect the other way counts as inactive or inconclusive.
SMILES,BAZ2B inh,PI5P4K alpha inh,PLK1 PBD block,G9a inh,JMJD2A Tudor inh,HP1b binding inh
O=C(OCC#CCSc1nnc(-c2cccc3ccccc23)o1)c1ccc(OC(F)(F)F)cc1,x,x,x,x,n,x
Cc1cc(C)cc(OCC(=O)N(Cc2ccc(N(C)C)cc2)C2CCS(=O)(=O)C2)c1 (stereo not drawn),39.8µM,n,n,n,63.1µM,u
S=C(Nc1ccc(Cl)cc1)Nc1cccc2cnccc12,n,n,n,45µM,n,n
Cc1ccc(CN=c2c([N+](=O)[O-])nn(-c3ccc(Cl)cc3)n2O)cc1,u,n,n,50µM,u,u
C/C(CC(=O)Nc1ccc(N(C)C)cc1)=N\NC(=O)c1cnccn1,n,n,n,u,79µM,n
COc1cc(C)nc(NC(=O)NC(=O)c2ccc(C(F)(F)F)cc2)n1,n,n,n,n,n,n
COCc1cc(C)nc(SCC(=O)Nc2ccc(N3CCOCC3)cc2)c1C#N,n,n,n,n,n,n
O=C(/C=C/c1ccco1)c1cccc([N+](=O)[O-])c1,x,-72.9,n,x,35.5µM,u
Cc1cc(=O)oc(C)c1C(=O)N[C@@H](Cc1ccccc1)C(=O)O,n,n,n,n,n,n
COCc1cccc(C2=CC(=O)C[C@H](c3ccc(OC)cc3)C2)c1,n,n,n,n[0.501 µM],n,n
CCOc1ccc(NC(=O)c2ccc(NC(=O)c3ccccc3Br)cc2)cc1,n,n,n,u,n,n
Fc1ccc(COc2ccc(Br)cc2CNCc2ccncc2)cc1,50µM,x,n,50µM,u,n
COc1ccc(N2CCN(C(=O)CCc3nnc4ccc(N5CCOCC5)nn34)CC2)cc1,n,n,n,x,n,n
COc1ccc(CN2C(=O)c3cccnc3C2=O)cc1S(=O)(=O)N(C)c1cccc(C)c1,u,n,24µM,n,u,n
O=[N+]([O-])c1ccc(-c2nn(-c3ccccc3)cc2/C=N/n2c(-c3ccncc3)n[nH]c2=S)cc1,n,n,u,u,n,n
CC(C)C[C@H](NC(=O)N1CCn2c1nc1ccccc12)C(=O)NCc1ccc2c(c1)OCO2,n,n,n,n,n,n
CN(C(=O)COC(=O)/C=C/c1cccs1)C1CCCCC1,x,n,n,x,n,n
CCOC(=O)C1CCCN(C(=O)c2ccc3[nH]c4c(c3c2)CC(C)CC4)C1 (stereo not drawn),50µM,n,n,u,u,u
CC(C)N1CCN(Cc2cccc(-c3ccco3)c2)CC1CCO (stereo not drawn),n,n,n,25.1µM,n,n
CC(C)(C)NC(=O)C(c1ccccc1)n1c(=O)c(-c2ccccc2)nc2ccccc21 (stereo not drawn),x,n,n,x,x,x
O=C(Nc1nc(=O)c2ccccc2s1)c1ccccc1,n,n,n,u,n,n
CCOC(=O)c1ccccc1NC(=O)N1CCN(Cc2cc(=O)n3nc(-c4ccccc4)sc3n2)CC1,n,x,x,n,n,n
O=[N+]([O-])c1cc(N=Nc2ccc3ccccc3c2)ccc1O,u,n,u,3.16µM,u,n
COc1ccc(-n2nc3c(c2NC(=O)COc2ccccc2F)CS(=O)(=O)C3)cc1,n,n,n,n,n,n
COc1cccc(CNC(=O)c2cnc(N3CCCCC3)c3ccccc23)c1,n,x,x,n,n,n
SMILES,BAZ2B inh,PI5P4K alpha inh,PLK1 PBD block,G9a inh,JMJD2A Tudor inh,HP1b binding inh
Cc1nnc(N2CCCC(C(=O)Nc3ccccc3C(F)(F)F)C2)c2nn(-c3ccccc3)c(C)c12 (stereo not drawn),n,x,x,u,n,n
COC(=O)C[C@@H]1CC[C@H](NS(=O)(=O)c2cccc(F)c2)[C@@H](CO)O1,x,n,n,x,x,x
Cc1cc(SCC(=O)Nc2cccc(S(=O)(=O)N3CCOCC3)c2)nc2ccccc12,n,n,n,39.8µM,n,n
CCCN1CCN(c2cc3c(cc2F)c(=O)c(S(=O)(=O)c2ccc(CC)cc2)cn3CC)CC1,n,x,x,n,n,n
CC1CC(C)CN(S(=O)(=O)c2ccc(C(=O)Nc3nnc(-c4cccs4)o3)cc2)C1 (stereo not drawn),u,n,u,n,n,n
Cc1c(Cl)ccc2c(C(N)=O)cc(-c3ccccn3)nc12,n,n,n,n,n,n
Cc1ccc(CSc2nnc(-c3ccncc3)n2C)cc1,u,n,n,n,89.1µM,n
CN(C)c1ccc(N=Cc2nc(-c3ccccc3)oc2OC(=O)c2cccc(Br)c2)cc1,35µM,n,n,32µM,u,n
COc1ccc(C)cc1-n1c(=O)c2ccccc2c2ccccc2c1=O,u,n,n,17.8µM,n,n
COc1ncc2nc(-c3cccc(C#N)c3)c(=O)n(CCC#N)c2n1,x,x,x,n[12.7 µM],x,x
COc1ccccc1CNC(=O)Cn1c(=O)oc2cc(S(=O)(=O)NCc3ccccc3)ccc21,n,x,x,n,n,n
Cc1cc(O)c(C=Nc2ccc(N3CCOCC3)cc2)c(C)c1Cl,u,n,n,8.91µM,n,n
O=C(Cc1ccccc1)NC(NNc1ccccc1)(C(F)(F)F)C(F)(F)F,n,n,26.7µM,10µM,u,u
O=C(CN1C(=O)/C(=C/c2ccco2)SC1=S)Nc1ccc(O)c(C(=O)O)c1,45µM,u,u,25µM,u,n
O=C(NCc1ccccc1F)c1ccc(CN2CC(=O)N3CCCCC3C2=O)cc1 (stereo not drawn),n,x,x,n,n,n
O=C(CSc1nc(=O)n(CCN2CCOCC2)c2c1CCC2)Nc1cccc(Cl)c1,n,x,x,n,n,n
Cc1cc(C)c(S(=O)(=O)Nc2cc(SCC(=O)O)c(O)c3ccccc23)cc1C,39.8µM,-59.5,1.5µM,2.24µM,22.4µM,n
CCOc1ccc(C(c2c(O)cc(C)n(CCOC)c2=O)N2CCC(C)CC2)cc1 (stereo not drawn),n,x,x,n,n,n
CC(=O)C1=NN(c2ccccc2)C(c2ccc3c(c2)OCO3)N1c1ccccc1 (stereo not drawn),n,n,n,n,n,n
Nn1c(C2CCCCC2)nc2ccccc2c1=O,n,n,n,n[12.7 µM],n,n
Oc1ccccc1C=NNC(=S)NN=Cc1ccccc1O,x,n,n,x,20µM,n
O=C(Nc1ccccc1C(=O)O)C1=NN=CC1,n,n,n,50µM,n,u
Cc1c(O)c(CN(C)C)cc2c1oc(=O)c1ccccc12,n,n,n,u,n,n
Nc1ccc(OC(=O)Nc2ccc(O)cc2)cc1,n,n,n,u,u,n
CC1=C(C(=O)OCC(Br)(Br)Br)C(c2cccc([N+](=O)[O-])c2)NC(=O)N1CCCC(=O)O (stereo not drawn),x,-64,n,x,n,n
O=C(Nc1cccc(S(=O)(=O)N2CCOCC2)c1)c1ccc2ccccc2n1,n,n,n,n[12.7 µM],n,n
Cc1cc(C)c[n+](CC(=O)c2ccc(NC(=O)c3ccccc3)cc2)c1,n,n,n,x,n,n
CN1CCC(=NNC(=O)C(=O)NCc2ccccc2)CC1,n,x,n,40µM,n,n
